# Pol eta inh: qHTS for Inhibitors of Polymerase Eta. DNA polymerase eta (Homo sapiens), Q9Y253. recombinant Pol eta, fluorescent DNA replication assay. actives 1.2% (n = 390,000). Potency, µM (highest dose often 114 µM), for the others: at the highest dose activity change, negative = inhibition, usual class: inhibitors; note: potency is the fitted concentration of half-maximal effect; % is set by controls: 0 for no effect and ±100 for the full control effect
#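 Pol eta at 10 nM preincubated with compounds 15 min at room temperature; reaction started with fluorescent substrate (50 nM final) and read kinetically at 0 and 10 min.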
# Pol kappa inh: qHTS for Inhibitors of Polymerase Kappa | DNA polymerase kappa (Homo sapiens), Q9UBT6 | purified Pol kappa, fluorescent DNA synthesis assay, 10 min | Potency, µM (series often up to 107 µM), for the others: at the top dose activity, negative = inhibition, hits mostly inhibitors | actives 0.53% (n = 400,000) | AID 588579, 2011; note: potency is the fitted concentration of half-maximal effect; % is set by controls: 0 for no effect and ±100 for the full control effect
#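 Kinetic fluorescence screen: compound preincubated 15 min RT with 10 nM enzyme; 50 nM substrate (final) initiates; reads at 0/10 min.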
# PI5P4K alpha inh: qHTS for Inhibitors of phosphatidylinositol 5-phosphate 4-kinase (PI5P4K). max response, %. actives 1.2% (n = 330,000). PI5P4Kalpha enzyme, ADP-Glo luminescence, 60 min; active compounds read low; active = max response of -50% or lower; inconclusive = between -30% and -50%; inactive = -30% or higher; note: value at the top dose of about 77 µM; % is set by controls: 0 for no effect and ±100 for the full control effect
#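 Single end-point luminescence (ADP-Glo) quantified ADP from PI5P4Kalpha turnover; ATP 5 microM final, 1 h at RT, 0.1% CHAPS and 0.28 mM EGTA in HEPES pH 7.4.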
# ALOX12 inh: Primary qHTS assay for inhibitors of human arachidonate 12S-lipoxygenase (ALOX12): Round 2; Polyunsaturated fatty acid lipoxygenase ALOX12 (Homo sapiens), P18054; purified 12hLO, xylenol orange hydroperoxide absorbance; Potency, µM (titrated, usually from 108 µM), for inactives: top-dose activity change, negative = inhibition, hits mostly inhibitors; actives 1.1% (n = 580,000); note: potency is the fitted concentration of half-maximal effect; % is set by controls: 0 for no effect and ±100 for the full control effect
#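 Purified human 12hLO at 150 nM in 25 mM Hepes, 0.01% Triton X-100, pH 7.0, preincubated 15 min at room temperature with compound. Reaction started with 40 uM arachidonic acid, 30 min at room temperature. Hydroperoxide measured by Fe-xylenol orange, 573/405 nm absorbance ratio.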
# POLI inh: qHTS for Inhibitors of Polymerase Iota; DNA polymerase iota (Homo sapiens), Q9UNA4; Pol iota fluorescent replication assay, 10 min; Potency, µM (highest dose often 115 µM), without a hit: at the top dose activity, negative = inhibition, most hits filed as inhibitors; actives 1% (n = 390,000); note: potency is the fitted concentration of half-maximal effect
#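 Pol iota at 10 nM preincubated 15 min with compounds at room temperature; reaction started with fluorescent substrate, 50 nM final. Fluorescence read kinetically at 0 and 10 min; buffer-only wells as negative control.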
# Pol beta inh-1: qHTS Assay for Inhibitors of DNA Polymerase Beta. actives 1.3% (n = 340,000). AID 485314, 2010. Potency, µM (titrated, usually from 114 µM), inactives show top-dose activity change, negative = inhibition, most hits filed as inhibitors. Pol beta primer extension/strand displacement, fluorescence kinetic. P06746; note: potency is the fitted concentration of half-maximal effect; % is set by controls: 0 for no effect and ±100 for the full control effect
#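 Homogeneous kinetic assay of primer extension and strand displacement by 10 nM Pol beta, preincubated 15 min at room temperature with compound before 50 nM substrate (final) was added. Read at 0 and 10 min; four-parameter Hill fit.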
# Pol beta inh-2: Inhibitors of DNA Polymerase Beta: Hit validation | shares compounds with Pol beta inh-1 | Pol beta primer extension/strand displacement, fluorescence kinetic | Potency, µM, actives largely listed as inhibitors | actives 87% (n = 250); calls by dose curve; note: potency is the fitted concentration of half-maximal effect
# Klenow counter: Inhibitors of DNA Polymerase Beta: Hit Validation in Klenow Fragment Assay; shares compounds with Pol beta inh-1; Klenow exo- polymerase counter-screen, fluorescent DNA substrate; activity change, negative = inhibition, % at 57.1 µM; 250 tested, under 10 active
# HIV RT counter: Inhibitors of DNA Polymerase Beta: Hit Validation in HIV-RT Assay; activity % (negative = inhibition, positive = activation), % at 57.1 µM; HIV-1 RT polymerase activity, counter-screen; AID 540301, 2011; 250 tested, under 10 active; shares compounds with Pol beta inh-1
# POLB valid: Inhibitors of DNA Polymerase Beta: Hit Validation in Radiolabeled Extension Assay. radiolabeled primer extension gel assay, phosphorimager. inhibition, % at 10 µM. AID 540325, 2011. shares compounds with Pol beta inh-1. actives 91% (n = 110);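 active = inhibition at 10 µM of 30% or more; inconclusive = no clear call, values can overlap the other calls; inactive = inhibition at 10 µM under 30%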
# Starred values were filed as active, the others as inactive; i = inactive; ? = inconclusive; · = no result given; [ ] = dose if it differs, or a comment. Sampled rows, rich in hits. Any-hit rate of the full collection: about 2.9%. Unless noted, calls come from the whole dose curve; as a rule, active = well fitted curve in the direction sought with a large enough effect; inconclusive = small, poorly fitted or top-dose-only effect, or another doubt; inactive = no such curve, though single readings can be large; an effect the other way counts as inactive or inconclusive.
SMILES,Pol eta inh,Pol kappa inh,PI5P4K alpha inh,ALOX12 inh,POLI inh,Pol beta inh-1,others
O=C(OCC(=O)N1CCCC1=O)c1cc(-c2ccco2)nc2ccccc12,·,·,·,5.6µM*,·,·,
CC(C(=O)N1CCCCC1)N(C)CC(=O)Nc1ccc(Cl)c(C(F)(F)F)c1 (centres undefined),·,·,·,-29%,·,·,
Cc1ccc(C(=O)NC2C3CC4CC(C3)CC2C4)c(Cl)c1 (centres undefined),·,·,·,-1%,·,·,
CCN(CC)CCNc1nc(-c2ccco2)c2c(c1C#N)CC(C)(C)OC2,-16%,4%,-4,-8%,27%,9%,
O=C(OCC(=O)N1CCN(C(=O)c2ccco2)CC1)c1cc(-c2ccco2)nc2ccccc12,32µM*,25µM*,·,4.5µM*,8.9µM*,3.2µM*,Pol beta inh-2=3.5*;Klenow counter=-24;HIV RT counter=?
Fc1ccc(-c2c[nH]c(=S)n2Cc2ccccc2)cc1,-7%,14%,-8,50µM*,-4%,14%,
Cc1cc(C)c2nc(-c3ccccn3)cc(C(=O)NCc3cc(C)n(C)n3)c2c1,-10%,0%,-8,i,17%,40µM*,
Cc1nc2sc3c(O)cc(=O)[nH]c3c2c(C)c1C,0%,-6%,?,3%,3%,-8%,
CC(C)C(NS(C)(=O)=O)C(=O)NCc1cc(F)cc(F)c1 (centres undefined),·,·,·,9%,·,·,
CN(c1ccc(-c2csc(NC(=O)C3CC(=O)N(Cc4ccco4)C3)n2)cc1)S(C)(=O)=O (centres undefined),50µM*,?,?,?,45µM*,·,
CC(C)COC(=O)Cn1nnc2sc(-c3ccccc3)cc2c1=O,·,-3%,·,-16%,14%,36%,
Cc1cn([C@@H](CCCCN)C(=O)NCCCCCCCCCCC(=O)N2CCNCC2)nn1,-20%,0%,-2,32µM*,?,·,
COc1ccc(-c2nn(C)c3sc(C(=O)NCc4ccco4)cc23)cc1OC,?,-15%,-8,0%[57.4 µM],?,13µM*,Pol beta inh-2=14*;Klenow counter=-5;HIV RT counter=26
Cc1cc2oc(=O)cc(CN(C)Cc3cccs3)c2cc1C,·,·,·,1%,·,·,
Cn1c(SCC(=O)Nc2ccc3c(c2)oc2ccccc23)nnc1-c1ccccc1,-19%,-12%,·,?,?,2.2µM*,Pol beta inh-2=?;Klenow counter=-11;HIV RT counter=15;POLB valid=13
O=C(NNC(=O)c1ccc[nH]1)Nc1cccc(C(F)(F)F)c1,-1%,-7%,2,433%,7%,3%,
O=[N+]([O-])c1cc(CN2CCCC2)c2cccnc2c1O,3.2µM*,?,?,·,?,1.8µM*,Pol beta inh-2=2.8*;Klenow counter=-7;HIV RT counter=11
COc1ccc(C2/C(=C(\O)c3ccc4c(c3)CC(C)O4)C(=O)C(=O)N2Cc2cccnc2)c(OC)c1 (centres undefined),-20%,-3%,2,11µM*,-5%,17%,
